Measured values reported in PubChem BioAssay AID1053197 (The Scripps Research Institute Molecular Screening Center, 2014).
Among all 370,000 compounds or so, about 2,600 (0.7%) were called active. The sample holds actives, similar compounds and a random draw of the others, so the mix is not that of the screen.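 The calls were made as follows: active = inhibition above a cutoff: mean of compounds within the control limits plus 3 SD of those (cut at about 17% in these data); inactive = the rest.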

Target: Sialate O-acetylesterase (Homo sapiens) (UniProt Q9HAT2)
Experiment: blockers of sialate O-acetylesterase activity-probe labeling – biochemical, fluorescence polarization, FP-Rh probe, 1536-well HTS, primary screen (AID 1053197);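 also: 0% = plate median of compound wells and 100% = probe without SIAE protein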
Settings: SIAE FP-Rh probe binding, at 9.66 µM, stronger effect = higher value

Sialate O-acetylesterase (Homo sapiens), sequence (Q9HAT2 whole entry, looked up): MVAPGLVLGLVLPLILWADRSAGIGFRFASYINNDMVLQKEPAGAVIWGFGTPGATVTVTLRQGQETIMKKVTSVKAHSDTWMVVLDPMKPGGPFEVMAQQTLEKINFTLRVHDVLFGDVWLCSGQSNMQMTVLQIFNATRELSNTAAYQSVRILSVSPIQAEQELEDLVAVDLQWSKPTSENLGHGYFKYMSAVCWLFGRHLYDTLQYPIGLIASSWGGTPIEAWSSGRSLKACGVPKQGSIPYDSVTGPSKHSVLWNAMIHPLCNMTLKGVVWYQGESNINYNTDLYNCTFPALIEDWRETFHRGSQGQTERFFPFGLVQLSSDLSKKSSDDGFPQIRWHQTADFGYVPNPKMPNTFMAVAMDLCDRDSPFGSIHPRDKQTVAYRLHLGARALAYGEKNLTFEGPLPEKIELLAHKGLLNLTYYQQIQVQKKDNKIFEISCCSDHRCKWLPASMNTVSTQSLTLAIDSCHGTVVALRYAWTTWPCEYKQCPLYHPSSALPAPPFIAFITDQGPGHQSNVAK

SMILES	inhibition
C[C@H](C(=O)N(C)c1ccccc1)[C@@H](O)c1ccc2ccccc2c1	3.1% (inactive)
Cc1ccc(/C=N/NC(=O)Cn2ccc(C(F)(F)F)n2)o1	2.98% (inactive)
O=C(OC12CCCN(C1)/C(=C/c1cccnc1)C2)C1CCCC1 (stereo not drawn)	9.64% (inactive)
COC(=O)C[C@@H]1CC[C@H]2[C@@H](COc3ccc(NS(=O)(=O)CC(F)(F)F)cc3C(=O)N2C)O1	8.2% (inactive)
O=C(Nc1cc(Cl)cc(Cl)c1)OCCN1CCCC12CCC(c1ccccc1)CC2 (stereo not drawn)	-10.1% (inactive)
C=CCN1C(=O)[C@@H](CC(=O)NCCCCc2ccccc2)[C@]2(C(=O)OCC)CCCCC/C=C/12	-2.6% (inactive)
CCCC[C@H](C(=O)N(CC)c1ccccc1)[C@@H](O)c1ccc2ccccc2c1	-0.99% (inactive)
COc1cccc2c1C(=O)c1c(O)c3c(c(O)c1C2=O)CC(O)(C(C)=NNC(=O)c1ccc(Cl)c(Cl)c1)CC3OC1CC(N)C(O)C(C)O1 (stereo not drawn)	62.7% (active)
C=CCN1C(=O)[C@H](CC(=O)N2CCN(C(=O)OCC)CC2)[C@@]2(C(=O)OCC)CCCC=C12	10.1% (inactive)
Cc1[nH]c2ccccc2c1C(=O)CN1CCCC(C)C1 (stereo not drawn)	-6.16% (inactive)
Cc1ccc(NC(=S)NNC(=O)CSc2nnc(SCc3ccccc3Cl)s2)cc1	5.21% (inactive)
Oc1ccc(C2Nc3cccc4cccc(c34)N2)cc1	58.9% (active)
CCn1c2ccccc2c2cc(NC(=O)CSc3nnc(-c4ccccc4)n3-c3ccc(C)cc3)ccc21	4.72% (inactive)
CC(=O)NC(c1cccs1)c1cc(Br)c2cccnc2c1O (stereo not drawn)	20.8% (active)
Nn1c(SCC(=O)N2c3ccccc3Sc3ccccc32)nnc1-c1n[nH]c2c1CCC2	-8.15% (inactive)
Nc1ncnc2c1ncn2[C@@H]1O[C@H](C(=O)N[C@@H](CCc2ccccc2)C(=O)NCC(=O)N2CCOCC2)[C@@H](O)[C@H]1O	2.34% (inactive)
O=C(NCCCc1ccccc1)[C@H](Cc1ccccc1)NC1(C(=O)NCCc2c[nH]c3ccccc23)CCC1	4.77% (inactive)
NC(=O)C1CCN(C(=O)COc2cccc3cccnc23)CC1	4% (inactive)
CC(=O)O[C@@]1(C(C)=O)CCC2[C@H]3C=C(C)C4=CC(=O)CC[C@@]4(C)C3CC[C@]21C (stereo partly drawn)	4.07% (inactive)
COc1cc(C(=O)Nn2c(O)c(C3=c4ccccc4=NC3=O)sc2=S)ccc1O	40.2% (active)
O=C(OCc1nc2ccccc2[nH]1)C1CCCCC1	0.98% (inactive)
CN(Cc1ccc(C(F)(F)F)cc1)C(=O)[C@H]1O[C@@H](n2cnc3c(N)ncnc32)[C@H](O)[C@@H]1O	81.3% (active)
COc1ccc([C@H]2OC(=O)C[C@H]2C(=O)N2CCN(c3ccccc3F)CC2)cc1OC	-5.68% (inactive)
